Measured values taken from the supplement of paper PMC10849652.
About 7,900 targets were measured; listed, in parts, are those with a hit and a random draw of the rest. About 0.6% of all pairs of compound and target were hits. Unmarked numbers belong to inactive results.

Columns and labels:
Experiment in all cases: log2 fold change, soluble protein after heating vs DMSO (PISA); higher = thermal stabilisation; K562 cells, 10 uM, 30 min; active = over 0.2 and 3.5 SD of the protein, either way, in both replicates (recomputed)
[1] = compound: NC(=O)Nc1cc(-c2cccc(F)c2)sc1C(=O)N[C@H]1CCCNC1
Procedure, shortened: (§1)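 Thermal stability values are relative to control samples and come from duplicates. They are expressed as log2 fold changes. For measurement, K562 cells (2×10^6 cells/mL) received 10 μM compound for 30 min, and aliquots were heated for 3 min over 48°C-58°C, pooled, and extracted at 4°C in PBS with 0.5% NP-40. Soluble protein, the supernatant after 21,000xg for 90 min, was quantified by TMTpro 16plex LC-MS/MS with equalised channel sums.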

[2] = compound: NC(=O)c1cnc(N[C@@H]2CCCC[C@@H]2N)nc1Nc1cccc(-n2nccn2)c1
Procedure, shortened: as §1

[3] = compound: NC1(c2ccc(-c3nc4ccn5c(=O)[nH]nc5c4cc3-c3ccccc3)cc2)CCC1
Procedure, shortened: as §1

[4] = compound: NCC(=O)Nc1ccc(-n2nc(C(F)(F)F)cc2-c2ccc3c(ccc4ccccc43)c2)cc1
Procedure, shortened: as §1

[5] = compound: Nc1ccccc1NC(=O)c1ccc(CNC(=O)OCc2cccnc2)cc1 [entinostat]
Procedure, shortened: as §1

[6] = compound: O=C(CCCCCCC(=O)Nc1ccccc1)NO [vorinostat]
Procedure, shortened: as §1

[7] = compound: O=C(CCCCCCNC(=O)c1cnc(N(c2ccccc2)c2ccccc2Cl)nc1)NO [citarinostat]
Procedure, shortened: as §1

[8] = compound: O=C(O)c1ccc2c(c1)nc(Nc1cccc(Cl)c1)c1ccncc12 [silmitasertib]
Procedure, shortened: as §1

[9] = compound: O=C1NC(=O)C(c2cnc3ccccn23)=C1c1cn2c3c(cc(F)cc13)CN(C(=O)N1CCCCC1)CC2
Procedure, shortened: as §1

[10] = compound: c1cc(OCCN2CCCCC2)cc(-c2n[nH]c3ccc(-c4nnc[nH]4)cc23)c1
Procedure, shortened: as §1

Chain of UniProt Q15392 (Q15392 whole entry, looked up): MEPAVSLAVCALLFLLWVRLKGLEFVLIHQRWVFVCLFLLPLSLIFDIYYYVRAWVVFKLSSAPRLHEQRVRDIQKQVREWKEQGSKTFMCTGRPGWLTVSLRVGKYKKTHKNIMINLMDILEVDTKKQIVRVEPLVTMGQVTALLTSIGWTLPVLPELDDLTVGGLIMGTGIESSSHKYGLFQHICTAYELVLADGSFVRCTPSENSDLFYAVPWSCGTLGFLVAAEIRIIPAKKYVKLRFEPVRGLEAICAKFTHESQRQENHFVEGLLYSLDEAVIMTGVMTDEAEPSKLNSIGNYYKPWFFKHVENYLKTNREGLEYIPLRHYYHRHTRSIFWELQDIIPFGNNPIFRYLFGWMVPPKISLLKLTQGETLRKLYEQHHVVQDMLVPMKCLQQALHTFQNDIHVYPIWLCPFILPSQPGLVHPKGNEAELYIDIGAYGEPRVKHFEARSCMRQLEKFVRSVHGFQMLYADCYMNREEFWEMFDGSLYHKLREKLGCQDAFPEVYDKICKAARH
Chain of UniProt Q5VYK3 (Q5VYK3 whole entry, looked up): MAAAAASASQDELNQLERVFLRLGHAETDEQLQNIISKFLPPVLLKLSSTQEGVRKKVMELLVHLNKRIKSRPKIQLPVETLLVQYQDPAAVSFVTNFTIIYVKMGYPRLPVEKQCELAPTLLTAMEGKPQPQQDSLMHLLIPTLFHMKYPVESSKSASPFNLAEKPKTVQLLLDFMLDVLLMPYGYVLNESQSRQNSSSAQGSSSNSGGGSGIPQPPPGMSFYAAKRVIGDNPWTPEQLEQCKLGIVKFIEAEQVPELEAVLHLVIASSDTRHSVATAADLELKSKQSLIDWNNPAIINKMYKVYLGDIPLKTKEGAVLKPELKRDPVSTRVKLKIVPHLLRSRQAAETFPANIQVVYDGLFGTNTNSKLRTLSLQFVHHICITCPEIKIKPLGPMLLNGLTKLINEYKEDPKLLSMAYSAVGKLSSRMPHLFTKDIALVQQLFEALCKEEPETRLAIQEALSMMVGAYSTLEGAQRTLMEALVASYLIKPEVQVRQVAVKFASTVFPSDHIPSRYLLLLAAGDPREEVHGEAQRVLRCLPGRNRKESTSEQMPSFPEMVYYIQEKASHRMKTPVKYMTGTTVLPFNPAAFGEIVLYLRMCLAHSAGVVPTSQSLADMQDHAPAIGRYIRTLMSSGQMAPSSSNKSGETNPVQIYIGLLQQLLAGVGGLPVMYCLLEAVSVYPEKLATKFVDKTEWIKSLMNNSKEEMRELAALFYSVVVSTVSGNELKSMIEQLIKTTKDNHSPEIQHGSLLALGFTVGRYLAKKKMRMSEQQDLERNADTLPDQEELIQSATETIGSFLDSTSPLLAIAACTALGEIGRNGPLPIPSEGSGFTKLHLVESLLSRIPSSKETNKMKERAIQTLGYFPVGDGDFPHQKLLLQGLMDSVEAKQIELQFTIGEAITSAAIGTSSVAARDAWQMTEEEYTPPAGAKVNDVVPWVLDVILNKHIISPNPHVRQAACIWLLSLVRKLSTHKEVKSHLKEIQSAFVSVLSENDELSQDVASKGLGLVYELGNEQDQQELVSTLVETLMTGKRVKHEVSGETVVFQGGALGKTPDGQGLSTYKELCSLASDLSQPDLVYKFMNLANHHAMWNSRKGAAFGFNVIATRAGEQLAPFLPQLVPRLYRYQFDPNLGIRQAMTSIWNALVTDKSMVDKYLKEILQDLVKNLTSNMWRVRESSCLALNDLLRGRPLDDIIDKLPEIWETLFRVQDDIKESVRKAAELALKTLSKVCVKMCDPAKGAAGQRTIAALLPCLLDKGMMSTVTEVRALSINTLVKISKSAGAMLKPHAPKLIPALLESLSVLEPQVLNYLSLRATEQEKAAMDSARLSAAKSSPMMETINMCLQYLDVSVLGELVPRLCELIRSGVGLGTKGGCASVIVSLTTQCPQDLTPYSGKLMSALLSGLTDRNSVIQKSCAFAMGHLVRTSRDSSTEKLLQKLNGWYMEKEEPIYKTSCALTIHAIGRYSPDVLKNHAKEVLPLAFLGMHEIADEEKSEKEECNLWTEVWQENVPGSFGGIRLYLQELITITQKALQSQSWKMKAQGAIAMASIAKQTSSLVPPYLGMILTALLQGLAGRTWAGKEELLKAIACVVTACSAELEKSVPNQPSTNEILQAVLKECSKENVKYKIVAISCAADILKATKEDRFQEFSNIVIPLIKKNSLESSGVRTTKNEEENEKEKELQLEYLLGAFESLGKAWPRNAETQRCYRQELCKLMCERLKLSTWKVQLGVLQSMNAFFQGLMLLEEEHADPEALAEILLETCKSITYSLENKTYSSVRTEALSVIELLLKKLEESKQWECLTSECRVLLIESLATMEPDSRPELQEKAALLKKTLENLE
Chain of UniProt Q96KC8 (Q96KC8 whole entry, looked up): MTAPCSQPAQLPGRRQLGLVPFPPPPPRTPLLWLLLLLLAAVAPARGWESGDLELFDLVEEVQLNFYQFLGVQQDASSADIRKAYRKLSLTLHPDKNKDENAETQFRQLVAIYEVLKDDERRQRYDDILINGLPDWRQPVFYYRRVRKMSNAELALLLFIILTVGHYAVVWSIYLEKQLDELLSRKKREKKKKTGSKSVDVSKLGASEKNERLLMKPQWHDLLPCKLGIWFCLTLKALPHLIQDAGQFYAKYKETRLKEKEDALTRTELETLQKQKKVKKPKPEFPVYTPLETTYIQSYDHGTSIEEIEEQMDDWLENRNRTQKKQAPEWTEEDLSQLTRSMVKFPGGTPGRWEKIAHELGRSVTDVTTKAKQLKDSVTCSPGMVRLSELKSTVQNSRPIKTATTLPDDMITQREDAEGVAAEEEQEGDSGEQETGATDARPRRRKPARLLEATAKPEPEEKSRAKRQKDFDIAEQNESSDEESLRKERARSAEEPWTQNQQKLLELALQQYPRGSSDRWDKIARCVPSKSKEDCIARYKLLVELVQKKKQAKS
Chain of UniProt Q96E09 (Q96E09 whole entry, looked up): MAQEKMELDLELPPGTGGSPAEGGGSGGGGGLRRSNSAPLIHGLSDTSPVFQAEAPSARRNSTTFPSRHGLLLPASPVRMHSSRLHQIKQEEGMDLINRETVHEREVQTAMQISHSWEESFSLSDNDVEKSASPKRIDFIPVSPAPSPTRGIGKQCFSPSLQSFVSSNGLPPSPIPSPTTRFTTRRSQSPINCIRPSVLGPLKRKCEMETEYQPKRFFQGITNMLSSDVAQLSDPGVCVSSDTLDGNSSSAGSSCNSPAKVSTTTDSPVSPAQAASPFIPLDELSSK
Chain of UniProt Q9H2P9 (Q9H2P9 whole entry, looked up): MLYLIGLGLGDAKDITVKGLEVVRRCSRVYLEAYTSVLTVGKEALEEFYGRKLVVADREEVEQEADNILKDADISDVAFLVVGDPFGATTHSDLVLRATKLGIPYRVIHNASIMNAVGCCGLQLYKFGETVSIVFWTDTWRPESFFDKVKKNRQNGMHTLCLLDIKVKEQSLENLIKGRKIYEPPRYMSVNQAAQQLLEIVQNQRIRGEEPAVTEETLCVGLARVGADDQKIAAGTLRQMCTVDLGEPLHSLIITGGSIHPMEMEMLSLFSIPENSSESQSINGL
Chain of UniProt Q13409 (Q13409 whole entry, looked up): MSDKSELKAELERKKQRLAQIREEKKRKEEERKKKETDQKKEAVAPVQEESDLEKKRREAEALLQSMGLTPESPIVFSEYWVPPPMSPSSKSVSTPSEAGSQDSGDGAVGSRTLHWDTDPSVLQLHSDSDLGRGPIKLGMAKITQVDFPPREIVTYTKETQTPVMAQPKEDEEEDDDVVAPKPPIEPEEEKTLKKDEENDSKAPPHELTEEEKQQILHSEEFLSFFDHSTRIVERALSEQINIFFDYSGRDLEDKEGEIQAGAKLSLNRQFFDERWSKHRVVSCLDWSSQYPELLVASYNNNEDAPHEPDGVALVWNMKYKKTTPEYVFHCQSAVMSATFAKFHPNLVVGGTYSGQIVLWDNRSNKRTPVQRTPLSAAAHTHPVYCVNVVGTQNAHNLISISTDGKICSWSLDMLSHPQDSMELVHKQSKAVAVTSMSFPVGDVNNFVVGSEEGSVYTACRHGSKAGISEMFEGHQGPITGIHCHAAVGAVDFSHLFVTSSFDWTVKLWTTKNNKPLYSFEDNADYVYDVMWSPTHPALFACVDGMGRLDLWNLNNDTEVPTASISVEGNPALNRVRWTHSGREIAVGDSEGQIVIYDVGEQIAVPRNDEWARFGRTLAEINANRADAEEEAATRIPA
Chain of UniProt Q9BW60 (Q9BW60 whole entry, looked up): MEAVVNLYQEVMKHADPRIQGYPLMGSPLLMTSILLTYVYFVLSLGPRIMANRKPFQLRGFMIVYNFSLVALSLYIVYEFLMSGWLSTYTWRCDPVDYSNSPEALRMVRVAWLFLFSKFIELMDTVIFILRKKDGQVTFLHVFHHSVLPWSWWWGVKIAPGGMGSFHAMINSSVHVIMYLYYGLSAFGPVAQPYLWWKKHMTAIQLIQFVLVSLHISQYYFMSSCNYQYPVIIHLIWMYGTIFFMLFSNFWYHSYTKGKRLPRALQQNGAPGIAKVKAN
Chain of UniProt Q9H773 (Q9H773 whole entry, looked up): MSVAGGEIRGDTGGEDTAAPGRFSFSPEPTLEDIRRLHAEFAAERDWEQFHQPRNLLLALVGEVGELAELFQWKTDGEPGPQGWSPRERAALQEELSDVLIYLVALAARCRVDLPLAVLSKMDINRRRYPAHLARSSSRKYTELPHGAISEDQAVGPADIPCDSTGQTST
Chain of UniProt Q7Z7A3 (Q7Z7A3 whole entry, looked up): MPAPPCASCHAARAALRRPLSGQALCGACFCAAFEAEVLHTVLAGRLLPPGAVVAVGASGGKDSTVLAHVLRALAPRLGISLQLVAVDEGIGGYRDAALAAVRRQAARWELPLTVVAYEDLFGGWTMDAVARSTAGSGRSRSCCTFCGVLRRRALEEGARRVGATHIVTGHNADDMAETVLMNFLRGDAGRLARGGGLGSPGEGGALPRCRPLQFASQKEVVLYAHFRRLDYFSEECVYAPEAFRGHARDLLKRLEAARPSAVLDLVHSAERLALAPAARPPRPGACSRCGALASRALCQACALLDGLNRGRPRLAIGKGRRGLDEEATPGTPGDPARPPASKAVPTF

Target | log2 fold change [1] | log2 fold change [2] | log2 fold change [3] | log2 fold change [4] | log2 fold change [5] | log2 fold change [6] | log2 fold change [7] | log2 fold change [8] | log2 fold change [9] | log2 fold change [10]
ECPAS (UniProt Q5VYK3) | -0.009 | -0.024 | -0.169 | -0.035 | 0.073 | 0.077 | 0.08 | 0.071 | -0.038 | -0.032
DHX36 (UniProt Q9H2U1) | 0 | 0.025 | -0.028 | 0.056 | -0.003 | -0.028 | 0.014 | 0.009 | 0.11 | -0.283 (active)
DNAJB1 (UniProt P25685) | -0.006 | -0.041 | -0.09 | -0.083 | 0.013 | 0.034 | 0.044 | 0.011 | -0.005 | -0.04
DMXL1 (UniProt Q9Y485) | -0.026 | -0.075 | -0.052 | -0.015 | 0.033 | 0.069 | 0.005 | 0.04 | -0.007 | -0.071
CTU1 (UniProt Q7Z7A3) | 0.038 | -0.015 | -0.199 | -0.142 | 0.023 | 0.075 | 0.049 | 0.021 | 0 | 0.008
DLD (UniProt P09622) | 0.003 | 0.007 | -0.088 | 0.033 | -0.013 | -0.02 | 0.011 | -0.042 | -0.004 | -0.093
EOGT (UniProt Q5NDL2) | -0.008 | -0.063 | -0.045 | -0.011 | 0.031 | -0.092 | -0.016 | 0.038 | 0.009 | -0.063
EXOC8 (UniProt Q8IYI6) | 0.044 | -0.044 | -0.373 (active) | -0.039 | 0.108 | 0.051 | 0.084 | 0.035 | 0.045 | -0.062
DCUN1D1 (UniProt Q96GG9) | -0.024 | -0.048 | -0.102 | -0.01 | 0.016 | 0.002 | 0.054 | 0.002 | -0.098 | -0.02
FAM122A (UniProt Q96E09) | -0.031 | 0.076 | -0.048 | 0.023 | 0.143 | 0.025 | -0.009 | 0.005 | -0.052 | 0.062
DAG1 (UniProt Q14118) | -0.035 | 0.123 | 0.081 | -0.054 | -0.013 | 0.023 | -0.015 | -0.005 | -0.015 | -0.001
DHRS1 (UniProt Q96LJ7) | -0.118 | -0.047 | 0.184 | 0.095 | -0.082 | -0.098 | -0.237 | 0 | 0.834 (active) | 0.291
DNAH11 (UniProt Q96DT5) | -0.099 | -0.064 | 0.346 | 0.044 | -0.032 | -0.24 | -0.213 | 0.197 | -0.098 | -0.09
DNAJC1 (UniProt Q96KC8) | 0.013 | -0.055 | -0.082 | -0.08 | 0.042 | 0.106 | 0.017 | 0.01 | -0.016 | -0.083
CYP51A1 (UniProt Q16850) | -0.018 | -0.004 | 0.024 | -0.033 | -0.045 | 0.119 | 0.006 | 0.001 | 0.964 (active) | -0.112
DHRS7B (UniProt Q6IAN0) | -0.099 | 0.083 | -0.012 | 0.117 | -0.014 | 0.16 | 0.01 | -0.05 | -0.113 | 0.077
FADS1, A0A0A0MR51 | -0.041 | -0.036 | -0.074 | 0.036 | -0.002 | -0.105 | -0.029 | 0.014 | -0.15 | -0.029
ELOVL1 (UniProt Q9BW60) | 0.017 | -0.191 | -0.087 | -0.055 | 0.05 | 0.321 | -0.006 | -0.046 | 0.002 | 0.035
FAM118A (UniProt Q9NWS6) | 0.052 | -0.129 | -0.351 | 0.015 | 0.149 | 0.054 | -0.289 | 0.166 | -0.088 | 0.322
EIF4G1 isoform 8 (UniProt Q04637) | -0.104 | -0.273 | -0.154 | -0.106 | 0.185 | 0.116 | 0.058 | -0.045 | 0.194 | -0.269
EBNA1BP2 (UniProt Q99848) | 0.05 | 0.006 | 0.195 | 0.158 | -0.029 | 0.133 | 0.041 | 0.151 | 0.352 | -0.292
DPH5 isoform 5 (UniProt Q9H2P9) | -0.036 | -0.005 | 0.209 | -0.003 | -0.018 | -0.009 | 0.017 | -0.008 | 0.109 | 0.038
DBT (UniProt P11182) | -0.009 | 0.003 | 0.005 | -0.021 | -0.042 | 0.006 | -0.011 | 0.027 | 0.022 | -0.093
DCTN1 isoform 4 (UniProt Q14203) | 0.002 | -0.052 | -0.033 | 0.019 | 0.049 | 0.029 | 0.007 | 0.046 | 0.081 | -0.089
DYRK1A isoform 2 (UniProt Q13627) | -0.225 (active) | -0.034 | -0.115 | -0.064 | 0.028 | 0.056 | 0 | -0.292 (active) | -0.029 | –
DYNC1I2 isoform 5 (UniProt Q13409) | -0.021 | -0.016 | -0.023 | 0.059 | -0.018 | -0.044 | 0.015 | 0.004 | -0.012 | 0.004
DHCR24 (UniProt Q15392) | -0.022 | -0.037 | 0.048 | -0.024 | -0.082 | -0.012 | 0 | -0.018 | 0.041 | 1.08 (active)
DCTPP1 (UniProt Q9H773) | -0.051 | 0.117 | -0.014 | 0.028 | 0.062 | -0.093 | 0.005 | -0.003 | -0.001 | 0.008
FAM83D (UniProt Q9H4H8) | -0.031 | -0.073 | -0.072 | 0.075 | 0.008 | 0.066 | 0.115 | 0.048 | -0.058 | 0.059
EHBP1L1 (UniProt Q8N3D4) | -0.091 | -0.04 | -0.039 | -0.039 | 0 | 0.054 | 0.041 | 0.015 | -0.043 | -0.101
